# Test results: PubChem BioAssay (Tox21)
# A number with no mark means an inactive call. Results filed as inconclusive are left out. A call without a number means that no potency is given here. Activity calls are given as the source filed them. Unless noted, calls follow the shape of the dose curve; as a rule, active = well fitted curve in the direction sought with a large enough effect in the repeat runs; inconclusive = weak or mixed curves; inactive = no such curve, though single readings can be large; an effect the other way counts as inactive or inconclusive.
# Legend:
# [1] = qHTS assay to identify small molecule antagonists of the TGF-beta/Smad signaling pathway - cell viability counter screen (AID 1346824); also: nearly all actives have a fitted effect of over 50% in size
# Summary of the method: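 SBE-bla HEK 293T cells, incubated overnight, then compound plus 0.25 ng/mL TGF-beta1 (stock added) for 5 hr at 37 C. Viability was read in the same wells by CellTiter-Glo luminescence after 30 min at room temperature.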
# [2] = qHTS assay to identify small molecule agonists of the TGF-beta/Smad signaling pathway - cell viability counter screen (AID 1346829); also: top concentration of the series differs between compounds; nearly all actives have a fitted effect of over 45% in size
# Summary of the method: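 CellTiter-Glo luminescence readout; SBE-bla HEK 293T cells, overnight plating, compound 5 hr at 37 C/5% CO2, then bla substrate 2 hr RT, then CellTiter-Glo 30 min RT.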
# [3] = qHTS assay to identify small molecule agonists of the TGF-beta/Smad signaling pathway (AID 1346859; active = well fitted activation curve with a large enough effect in the signal ratio in the repeat runs, not every such curve was filed as active; the % refers to the signal ratio; also: series mostly up to about 77 µM)
# Summary of the method: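 Reporter line: HEK 293T with stably integrated SBE-controlled beta-lactamase. Compound exposure lasts 5 hr at 37 C and 5% CO2; substrate loading follows for 2 hr at room temperature, with emission read at 460 and 530 nm.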
# [4] = molecular target: Thyrotropin-releasing hormone receptor (Homo sapiens) (UniProt P34981); test: qHTS assay to identify small molecule antagonists of the thyrotropin-releasing hormone receptor (TRHR) signaling pathway (AID 1346877; active = well fitted inhibition curve with a large enough effect in the repeat runs, not every such curve was filed as active; also: series mostly up to about 51 µM)
# Chain of Thyrotropin-releasing hormone receptor (Homo sapiens) (P34981 whole entry, looked up): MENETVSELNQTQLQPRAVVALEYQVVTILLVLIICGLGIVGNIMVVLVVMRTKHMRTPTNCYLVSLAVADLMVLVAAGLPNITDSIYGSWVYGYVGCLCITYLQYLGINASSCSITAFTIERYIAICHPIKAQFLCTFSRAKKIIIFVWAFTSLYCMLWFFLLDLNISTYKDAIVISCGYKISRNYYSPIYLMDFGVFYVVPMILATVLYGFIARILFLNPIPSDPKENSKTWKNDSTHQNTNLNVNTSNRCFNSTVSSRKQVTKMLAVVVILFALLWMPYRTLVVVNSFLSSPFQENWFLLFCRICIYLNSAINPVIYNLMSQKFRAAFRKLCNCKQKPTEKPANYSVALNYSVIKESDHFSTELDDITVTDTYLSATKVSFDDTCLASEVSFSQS
# Summary of the method: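 TRHR-expressing HEK293 cells were seeded, cultured 18 h at 37 °C, then loaded with calcium dye for 2 h. Compounds were pre-incubated 5 min at room temperature before 1 nM TRH (final) was added, and kinetic fluorescence was recorded for 3 min.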
# [5] = Human pregnane X receptor (PXR) small molecule agonists, qHTS cell viability counter screen (AID 1346977); also: nearly all actives have a fitted effect of over 50% in size
# Summary of the method: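 Cytotoxicity counter screen run in the same wells as the PXR luciferase assay, using PXR-Luc HepG2 cells in charcoal-stripped serum medium. Viability: CellTiter-Fluor fluorescence after 24hr compound treatment.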
# [6] = Caspase-3/7 induction in HepG2 cells by small molecules, qHTS assay (AID 1346978); also: nearly all actives have a fitted effect of over 15% in size
# Summary of the method: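 Wild-type HepG2 cells, 2,000/well, settled 5 hr at 37 C and 5% CO2, then compound-treated for 17 hr; caspase-3/7 activity read by luminescent Caspase-Glo 3/7 after 30 min at room temperature.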
# [7] = Caspase-3/7 induction in CHO-K1 cells by small molecules, qHTS cell viability counter screen (AID 1346979); also: nearly all actives have a fitted effect of over 35% in size
# Summary of the method: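 Cytotoxicity counter screen run in parallel with the caspase-3/7 assay: CHO-K1 cells, 16hr compound treatment at 37C, then CellTiter-Fluor for 1hr before fluorescence reading.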
# [8] = Caspase-3/7 induction in CHO-K1 cells by small molecules, qHTS assay (AID 1346980); also: nearly all actives have a fitted effect of over 15% in size
# Summary of the method: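 Wild-type CHO-K1 cells exposed to compounds for 17hr at 37 C, 5% CO2. Caspase-3/7 activity then measured by Caspase-Glo 3/7 luminescence after 30min at room temperature.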
# [9] = Caspase-3/7 induction in HepG2 cells by small molecules, qHTS cell viability counter screen (AID 1346981); also: series mostly up to about 92 µM; nearly all actives have a fitted effect of over 30% in size
# Summary of the method: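 Wild-type HepG2 cells (2,000/well) were allowed to settle for 5 hr at 37 C, 5% CO2, then dosed with compounds in DMSO by pin transfer. After 16 hr at 37 C, CellTiter-Fluor was added and fluorescence read 1 hr later.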
# [10] = molecular target: Nuclear receptor subfamily 1 group I member 2 (Homo sapiens) (UniProt O75469); test: Human pregnane X receptor (PXR) small molecule agonists, qHTS assay (AID 1346982); also: nearly all actives have a fitted effect of over 35% in size
# Chain of Nuclear receptor subfamily 1 group I member 2 (Homo sapiens) (O75469 whole entry, looked up): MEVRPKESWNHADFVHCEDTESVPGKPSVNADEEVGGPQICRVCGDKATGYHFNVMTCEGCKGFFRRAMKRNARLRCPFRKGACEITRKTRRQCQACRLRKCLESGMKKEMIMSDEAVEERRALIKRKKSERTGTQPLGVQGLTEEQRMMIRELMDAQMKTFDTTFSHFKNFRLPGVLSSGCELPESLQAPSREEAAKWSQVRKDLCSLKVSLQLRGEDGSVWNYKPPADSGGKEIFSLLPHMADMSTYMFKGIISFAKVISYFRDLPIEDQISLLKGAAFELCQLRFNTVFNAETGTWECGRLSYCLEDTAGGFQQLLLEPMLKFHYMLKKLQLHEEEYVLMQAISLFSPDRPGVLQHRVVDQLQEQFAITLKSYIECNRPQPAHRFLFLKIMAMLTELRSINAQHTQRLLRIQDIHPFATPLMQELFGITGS
# Summary of the method: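 PXR-Luc HepG2 cells (CYP3A4 promoter-driven luciferase) were seeded in medium with 5% charcoal-stripped FBS, left 5 hr at 37 C, then exposed to compounds in DMSO for 24 hr. Luminescence was read after ONE-Glo addition.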
# [11] = molecular target: Cytochrome P450 2D6 (Homo sapiens) (UniProt P10635); test: Cytochrome P450 Family 2 Subfamily D Member 6 (CYP2D6) small molecule antagonists: luciferase reporter qHTS assay (AID 1671196); also: nearly all actives have a fitted effect of over 50% in size; also: potency is read from the fitted curve at half-maximal effect
# Chain of Cytochrome P450 2D6 (Homo sapiens) (P10635 whole entry, looked up): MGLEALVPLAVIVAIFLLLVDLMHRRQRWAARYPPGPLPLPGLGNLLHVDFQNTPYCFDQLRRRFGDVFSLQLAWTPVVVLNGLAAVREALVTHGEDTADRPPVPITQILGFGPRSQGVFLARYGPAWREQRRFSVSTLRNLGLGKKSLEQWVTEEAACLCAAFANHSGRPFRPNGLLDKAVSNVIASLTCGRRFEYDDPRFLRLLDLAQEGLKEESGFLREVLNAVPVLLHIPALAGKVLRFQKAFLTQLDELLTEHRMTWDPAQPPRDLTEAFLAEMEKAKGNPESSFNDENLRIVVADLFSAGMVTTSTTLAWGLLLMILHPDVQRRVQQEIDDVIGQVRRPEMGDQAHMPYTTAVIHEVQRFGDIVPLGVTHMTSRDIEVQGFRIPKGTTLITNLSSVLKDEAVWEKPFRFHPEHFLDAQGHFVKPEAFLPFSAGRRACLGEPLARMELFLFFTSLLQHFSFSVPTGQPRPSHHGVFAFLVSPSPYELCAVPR
# Summary of the method: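 CYP2D6 enzyme–substrate mix was held with compound for 10 min at room temperature, then NADPH regeneration solution was added and the reaction ran 1 h at room temperature. Luciferin product was detected by luminescence after 20 min with detection reagent.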
# [12] = molecular target: Cytochrome P450 2C19 (Homo sapiens) (UniProt P33261); test: Cytochrome P450 Family 2 Subfamily C Member 19 (CYP2C19) small molecule antagonists: luciferase reporter qHTS assay (AID 1671197); also: nearly all actives have a fitted effect of over 65% in size; also: potency is read from the fitted curve at half-maximal effect
# Chain of Cytochrome P450 2C19 (Homo sapiens) (P33261 whole entry, looked up): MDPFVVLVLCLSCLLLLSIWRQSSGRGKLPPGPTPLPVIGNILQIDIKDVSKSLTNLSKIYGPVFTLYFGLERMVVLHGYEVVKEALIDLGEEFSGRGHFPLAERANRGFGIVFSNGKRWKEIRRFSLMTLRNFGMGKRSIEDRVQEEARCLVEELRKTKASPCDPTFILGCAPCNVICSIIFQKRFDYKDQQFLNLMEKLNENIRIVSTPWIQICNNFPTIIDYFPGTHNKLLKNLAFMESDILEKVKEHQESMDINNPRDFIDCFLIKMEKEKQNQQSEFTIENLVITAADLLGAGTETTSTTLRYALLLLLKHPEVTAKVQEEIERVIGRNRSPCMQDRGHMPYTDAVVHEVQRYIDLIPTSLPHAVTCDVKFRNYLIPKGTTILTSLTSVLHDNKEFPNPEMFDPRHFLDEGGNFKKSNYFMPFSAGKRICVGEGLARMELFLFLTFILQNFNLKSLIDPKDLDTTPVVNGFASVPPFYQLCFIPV
# Summary of the method: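 Enzyme-substrate mix with proluciferin substrate (P450-Glo CYP2C19 system) preincubated with compounds 10 min at room temperature; NADPH regeneration solution added, 37C for 1 h; detection reagent stops reaction, luminescence read after 20 min. Ketoconazole positive control.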
# [13] = molecular target: Cytochrome P450 2C9 (Homo sapiens) (UniProt P11712); test: Cytochrome P450 Family 2 Subfamily C Member 9 (CYP2C9) small molecule antagonists: luciferase reporter qHTS assay (AID 1671198); also: nearly all actives have a fitted effect of over 50% in size; also: potency is read from the fitted curve at half-maximal effect
# Chain of Cytochrome P450 2C9 (Homo sapiens) (P11712 whole entry, looked up): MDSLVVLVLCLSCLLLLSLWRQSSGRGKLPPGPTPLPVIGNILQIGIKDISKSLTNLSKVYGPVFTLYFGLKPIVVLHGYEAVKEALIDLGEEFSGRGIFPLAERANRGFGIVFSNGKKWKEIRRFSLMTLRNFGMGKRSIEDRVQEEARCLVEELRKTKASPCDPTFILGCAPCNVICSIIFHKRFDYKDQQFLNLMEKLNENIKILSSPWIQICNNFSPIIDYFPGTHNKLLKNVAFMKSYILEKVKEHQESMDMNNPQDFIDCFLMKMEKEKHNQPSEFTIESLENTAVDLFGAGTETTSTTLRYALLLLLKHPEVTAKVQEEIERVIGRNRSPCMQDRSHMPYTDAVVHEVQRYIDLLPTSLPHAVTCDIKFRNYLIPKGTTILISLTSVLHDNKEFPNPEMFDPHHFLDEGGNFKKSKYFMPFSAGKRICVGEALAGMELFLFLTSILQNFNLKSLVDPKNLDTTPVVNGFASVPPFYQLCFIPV
# Summary of the method: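 P450-Glo proluciferin substrate with CYP2C9 enzyme; 10 min RT preincubation, then NADPH regeneration 1 h at 37C; luciferin detection reagent 20 min RT, luminescence in relative luminescence units.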
# [14] = molecular target: Cytochrome P450 1A2 (Homo sapiens) (UniProt P05177); test: Cytochrome P450 Family 1 Subfamily A Member 2 (CYP1A2) small molecule antagonists: luciferase reporter qHTS assay (AID 1671199); also: nearly all actives have a fitted effect of over 50% in size; also: potency is read from the fitted curve at half-maximal effect
# Chain of Cytochrome P450 1A2 (Homo sapiens) (P05177 whole entry, looked up): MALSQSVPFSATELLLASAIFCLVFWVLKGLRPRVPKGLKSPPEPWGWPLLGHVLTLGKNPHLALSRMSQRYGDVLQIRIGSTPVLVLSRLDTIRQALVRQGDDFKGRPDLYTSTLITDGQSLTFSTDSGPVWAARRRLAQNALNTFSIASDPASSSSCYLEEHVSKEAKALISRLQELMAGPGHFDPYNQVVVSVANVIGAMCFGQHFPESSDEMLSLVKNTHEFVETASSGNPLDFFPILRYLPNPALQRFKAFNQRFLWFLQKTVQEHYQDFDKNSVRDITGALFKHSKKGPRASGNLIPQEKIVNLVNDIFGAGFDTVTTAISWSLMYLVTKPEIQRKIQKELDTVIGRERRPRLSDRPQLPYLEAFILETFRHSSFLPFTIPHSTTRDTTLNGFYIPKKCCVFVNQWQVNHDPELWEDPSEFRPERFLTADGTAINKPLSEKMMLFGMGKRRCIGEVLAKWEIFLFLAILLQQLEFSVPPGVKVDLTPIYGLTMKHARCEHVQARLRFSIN
# Summary of the method: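 Human CYP1A2 activity measured with a P450-Glo proluciferin substrate; compounds in DMSO preincubated 10 min at room temperature with enzyme-substrate mix, then NADPH regeneration system added for 1 h. Luciferin detection reagent, 20 min, luminescence read.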
# [15] = molecular target: Voltage-gated inwardly rectifying potassium channel KCNH2 (Homo sapiens) (UniProt Q12809); test: Human Ether-a-go-go-Related Gene (hERG) channel small molecule antagonists: fluorescence cell-based qHTS assay (AID 1671200)
# Chain of Voltage-gated inwardly rectifying potassium channel KCNH2 (Homo sapiens) (Q12809 whole entry, looked up): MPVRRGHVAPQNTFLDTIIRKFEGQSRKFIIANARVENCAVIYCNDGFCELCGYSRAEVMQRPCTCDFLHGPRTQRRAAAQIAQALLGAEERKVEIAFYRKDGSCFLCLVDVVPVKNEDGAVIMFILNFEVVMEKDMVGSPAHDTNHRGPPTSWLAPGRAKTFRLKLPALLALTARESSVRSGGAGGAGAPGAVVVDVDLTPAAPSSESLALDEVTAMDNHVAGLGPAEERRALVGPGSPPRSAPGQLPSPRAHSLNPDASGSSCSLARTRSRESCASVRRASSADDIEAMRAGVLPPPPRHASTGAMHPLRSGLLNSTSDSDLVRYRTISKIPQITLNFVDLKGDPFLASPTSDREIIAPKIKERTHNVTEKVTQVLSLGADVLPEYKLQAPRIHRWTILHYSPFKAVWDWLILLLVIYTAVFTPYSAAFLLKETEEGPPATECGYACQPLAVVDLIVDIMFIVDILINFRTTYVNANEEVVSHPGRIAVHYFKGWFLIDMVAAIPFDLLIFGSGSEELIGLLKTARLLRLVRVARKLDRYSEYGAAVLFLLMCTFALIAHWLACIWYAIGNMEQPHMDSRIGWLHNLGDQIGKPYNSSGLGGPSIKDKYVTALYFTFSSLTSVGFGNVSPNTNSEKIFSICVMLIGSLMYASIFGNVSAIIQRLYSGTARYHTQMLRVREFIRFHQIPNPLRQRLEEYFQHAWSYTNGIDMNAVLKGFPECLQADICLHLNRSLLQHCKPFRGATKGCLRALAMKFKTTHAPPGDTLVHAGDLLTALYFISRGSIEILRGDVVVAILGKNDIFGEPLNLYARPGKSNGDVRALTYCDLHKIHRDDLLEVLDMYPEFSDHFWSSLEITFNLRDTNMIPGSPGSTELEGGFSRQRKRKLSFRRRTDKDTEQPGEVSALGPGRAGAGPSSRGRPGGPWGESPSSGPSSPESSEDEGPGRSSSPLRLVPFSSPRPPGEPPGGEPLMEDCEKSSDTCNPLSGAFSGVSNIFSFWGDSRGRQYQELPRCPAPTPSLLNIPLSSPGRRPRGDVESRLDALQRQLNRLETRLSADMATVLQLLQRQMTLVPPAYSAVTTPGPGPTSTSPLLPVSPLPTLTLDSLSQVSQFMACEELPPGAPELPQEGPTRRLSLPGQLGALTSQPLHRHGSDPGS
# Summary of the method: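 Fluorescence at 540 nm emission (480 nm excitation) was recorded kinetically for 2 min at 1-second intervals once the thallium-containing stimulus reached cells previously loaded with FluxOR II dye.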
# [16] = molecular target: Cytochrome P450 3A4 (Homo sapiens) (UniProt P08684); test: Cytochrome P450 Family 3 Subfamily A Member 4 (CYP3A4) small molecule antagonists: luciferase reporter qHTS assay (AID 1671201)
# Chain of Cytochrome P450 3A4 (Homo sapiens) (P08684 whole entry, looked up): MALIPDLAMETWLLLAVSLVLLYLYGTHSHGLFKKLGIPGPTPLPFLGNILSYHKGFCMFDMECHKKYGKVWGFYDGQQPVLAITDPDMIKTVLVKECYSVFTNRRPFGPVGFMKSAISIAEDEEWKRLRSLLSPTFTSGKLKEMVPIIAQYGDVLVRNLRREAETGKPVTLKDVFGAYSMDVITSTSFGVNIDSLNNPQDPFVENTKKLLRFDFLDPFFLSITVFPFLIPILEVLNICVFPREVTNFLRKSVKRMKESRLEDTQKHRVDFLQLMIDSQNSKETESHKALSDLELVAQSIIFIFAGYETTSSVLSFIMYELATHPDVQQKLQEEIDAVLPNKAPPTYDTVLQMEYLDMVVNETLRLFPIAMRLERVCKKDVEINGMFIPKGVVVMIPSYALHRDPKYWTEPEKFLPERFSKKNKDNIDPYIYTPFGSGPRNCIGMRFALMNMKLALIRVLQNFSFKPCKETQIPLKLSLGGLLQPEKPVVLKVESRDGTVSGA
# Summary of the method: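 qHTS, 1536-well. CYP3A4 + proluciferin substrate, cpd 10 min RT → NADPH regen 1 h RT → detection reagent 20 min → luminescence (RLU). Ketoconazole positive control.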
# [17] = molecular target: Nuclear receptor subfamily 1 group I member 2 (Homo sapiens) (UniProt O75469); test: CYP3A4 induction through human pregnane X receptor (PXR) by small molecules, qHTS assay (AID 1346984); also: nearly all actives have a fitted effect of over 40% in size
# Summary of the method: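 DPX-2 cells (HepG2 co-transfected with PXR and CYP3A4 promoter-luciferase) treated with compounds 24 h at 37C; luciferin-IPA CYP3A4 substrate 3uM final added for 3 h, then One-Glo; luminescence read. qHTS format.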
# [18] = molecular target: Nuclear receptor subfamily 1 group I member 2 (Homo sapiens) (UniProt O75469); test: Human pregnane X receptor (PXR) activation by small molecules, qHTS assay (AID 1346985); also: nearly all actives have a fitted effect of over 40% in size
# Summary of the method: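 DPX-2 cells (HepG2 co-transfected with a PXR response element and a CYP3A4-promoter luciferase construct) were seeded at 2,000 per well, rested 5 hr at 37C, then exposed to DMSO-dissolved compounds for 24 hr. Activation was read as luciferase luminescence.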
# [19] = molecular target: Thyrotropin-releasing hormone receptor (Homo sapiens) (UniProt P34981); test: qHTS assay to identify small molecule agonists of the thyrotropin-releasing hormone receptor (TRHR) signaling pathway (AID 1346891; calls by dose curve; also: series mostly up to about 58 µM)
# Summary of the method: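 Cells: TRHR-Hek293, seeded and incubated 18 h. Dye loading: 2 h at 37 °C. Compound added from DMSO stock by pin tool. Read-out: kinetic calcium fluorescence over 3 min.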
SMILES,outcome [1],outcome [2],outcome [3],outcome [4],outcome [5],outcome [6],Potency [7],outcome [8],outcome [9],Potency [10],Potency [11],Potency [12],Potency [13],Potency [14],Potency [15],Potency [16],Potency [17],Potency [18],outcome [19]
CC(=O)OCC(=O)Nc1cc(C#N)cc(NC(=O)COC(C)=O)c1Cl,inactive,inactive,inactive,inactive,inactive,inactive,inactive,inactive,inactive,inactive,inactive,inactive,inactive,inactive,inactive,inactive,,,
CCC(=O)Oc1ccc2c(c1)CC[C@@H]1[C@@H]2CC[C@@]2(C)[C@H]1C[C@@H](OC(=O)CC)[C@@H]2OC(=O)CC,inactive,inactive,inactive,inactive,inactive,inactive,inactive,inactive,inactive,inactive,inactive,27.5 µM (active),24.5 µM (active),inactive,,inactive,,,
CC(C)NCC(O)c1ccc2ccccc2c1 (stereo unspecified),inactive,inactive,inactive,inactive,,inactive,inactive,inactive,,inactive,2.19 µM (active),inactive,inactive,15.5 µM (active),inactive,inactive,inactive,inactive,
CC(C)COC(=O)c1ccccc1,inactive,inactive,inactive,inactive,inactive,inactive,inactive,inactive,inactive,inactive,inactive,inactive,inactive,,inactive,inactive,,,
CC(C)Cn1cnc2c1c(=O)n(C)c(=O)n2C,inactive,inactive,inactive,inactive,inactive,,inactive,inactive,,inactive,,inactive,inactive,15.5 µM (active),inactive,inactive,inactive,inactive,inactive
CCCCC1CCC(O)CC1 (stereo unspecified),inactive,inactive,inactive,inactive,inactive,,inactive,inactive,inactive,inactive,,inactive,inactive,,inactive,,,,inactive
CC(=O)C(C)O (stereo unspecified),inactive,inactive,inactive,inactive,inactive,inactive,inactive,inactive,inactive,inactive,,inactive,inactive,inactive,inactive,inactive,,,
